# Test results published in PubChem BioAssay AID686979 (National Center for Advancing Translational Sciences (NCATS), 2013).
# Hit rate of the full screen: of about 420,000 compounds, about 50,000 (12%) were called active. Roughly 26% stayed inconclusive and do not appear here. Calls come from the whole dose curve; as a rule, active = well fitted inhibition curve with a large enough effect; inconclusive = small, poorly fitted or top-dose-only effect; inactive = flat fitted curve, though single readings scatter. The list comes from a sample in which actives are over-represented; it also holds similar structures and randomly drawn compounds.
# Assay: qHTS for Inhibitors of human tyrosyl-DNA phosphodiesterase 1 (TDP1): qHTS in cells in presence of CPT; note: nearly all actives have a fitted effect of over 55% in size
# Details: chicken DT40 Tdp1-/-;hTDP1 cells + 20 nM CPT, ATP luminescence, 48 h; series mostly up to 46.2 µM; activity change, negative = growth inhibition: at the top concentration
# Procedure, shortened: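 Chicken DT40 Tdp1-/- cells complemented with human TDP1, 400 cells/well, exposed to compounds plus 20 nM camptothecin for at least 48 h at 37 C; viability read as ATP content by CellTiter-Glo luminescence.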
# % is set by controls: 0 for no effect and ±100 for the full control effect; potency is the fitted concentration of half-maximal effect.
SMILES,"activity change, negative = growth inhibition",Potency
S=C1SCN(CCN2CCOCC2)CN1Cc1ccccc1,–,5.01 µM (active)
CCS(=O)(=O)Nc1cc(C(=O)N2C[C@@H](C)O[C@@H](C)C2)c2c(c1)nc(-c1ccccc1)n2C,0.659% (inactive),–
CSCCC(NS(=O)(=O)c1ccc(C)cc1)C(=O)N1CCCC1 (configuration not stated),1.59% (inactive),–
COC(=O)C1=C(C(=O)OC)[C@@H]2N(Cc3ccccc3)c3ccccc3[C@@]23C[C@@H](C(=O)OC)N(S(=O)(=O)c2ccc(C(F)(F)F)cc2)C3=N1,-26.2% (inactive),–
NC(=O)c1nsc(C(=O)N(CCCN2CCOCC2)C(C(=O)NC2CCCCC2)c2ccc(Cl)cc2)c1N (configuration not stated),2.27% (inactive),–
COc1cccc(NC(=O)CN(C)CC(=O)c2c(N)n(Cc3ccccc3)c(=O)n(C)c2=O)c1,-2.74% (inactive),–
CCN(CC)CCCNC(=O)CCc1ccccc1,16.4% (inactive),–
COc1ccc2[nH]c3c(=O)n(Cc4ccco4)cnc3c2c1,-2.12% (inactive),–
CCOC(=O)c1c(C)oc2cc(Br)c(OCC(N)=O)cc12,-7.14% (inactive),–
Cc1oc(-c2ccccc2F)nc1CN1CCC(C(=O)NCCc2ccc(Cl)cc2)CC1,–,13 µM (active)
Cn1c(SCC(=O)N/N=C/c2ccc(O)c(O)c2)nc2ccccc21,-81.7% (inactive),–
O=C(CN1CCN(C(=O)c2ccco2)CC1)Nc1ccc(Cl)c(C(F)(F)F)c1,–,23.1 µM (active)
COc1cc(C(=O)N/C(=C\c2cn(C)c3ccccc23)C(=O)N2CCOCC2)cc(OC)c1OC,12.5% (inactive),–
COC(=O)Cc1ccc(Oc2ncc(C(F)(F)F)cc2Cl)cc1,-15.1% (inactive),–
COCCNC(=S)N1CCN(C)CC1,2.15% (inactive),–
CC[C@]12c3[nH]c4cc(CCC(=O)N(C)C)ccc4c3CCN1C(=O)[C@@H](CC(=O)NCc1ccco1)C[C@@H]2C(=O)N1CCN(C(=O)c2ccco2)CC1,-19% (inactive),–
CCCCn1c(N)c(N(CC)C(=O)c2ccc(N(C)S(=O)(=O)c3ccc(C)cc3)cc2)c(=O)[nH]c1=O,3.11% (inactive),–
CCOc1ccc(CCNC(=O)COC(=O)c2ccc(C)c(S(=O)(=O)N3CCOCC3)c2)cc1OCC,-1.47% (inactive),–
CCOC(=O)C1=C(COC(=O)[C@H](C)NS(=O)(=O)c2ccccc2F)NC(=O)NC1C (some centres not stated),-18.8% (inactive),–
CC1(C(=O)NS(=O)(=O)c2cccc(F)c2)CCN1C(=O)Cc1cc(F)ccc1F (configuration not stated),-10.9% (inactive),–
Cc1c(CN2CCCC(C(=O)c3cccc(Cl)c3)C2)c(=O)n(-c2ccccc2)n1C (configuration not stated),-1.58% (inactive),–
Cc1cc(C(=O)CCl)c(C)n1CC1COc2ccccc2O1 (configuration not stated),–,2.06 µM (active)

SMILES,"activity change, negative = growth inhibition",Potency
CC(=O)Nc1ccc(NC(=O)C(C)OC(=O)C2CC(=O)N(CCc3ccccc3)C2)cc1 (configuration not stated),2.76% (inactive),–
Cc1cc(NC(=O)CSCC(=O)NC(C)c2ccccc2)no1 (configuration not stated),-4.29% (inactive),–
CS(=O)(=O)N1CCN(c2cccc(Cl)n2)CC1,8.45% (inactive),–
NS(=O)(=O)c1ccc(NC(=O)C(=O)Nc2ccc3nc4n(c(=O)c3c2)CCCCC4)cc1,14.5% (inactive),–
O=C(NCc1ccc2c(c1)OCO2)c1ccc(Cl)s1,-3.29% (inactive),–
COc1cc(/C=C/C(=O)O)cc(S(=O)(=O)Nc2ccccc2C(=O)NCCc2ccccc2)c1OC,9.8% (inactive),–
COc1ccc(CNC(=O)C2CCCC2)cc1,-6.86% (inactive),–
COc1ccc(S(=O)(=O)N2CCOCC2)cc1C(=O)NC1CCCCC1,-6.97% (inactive),–
COc1cccc(N2CC(NS(=O)(=O)c3cccs3)CC2=O)c1 (configuration not stated),5.7% (inactive),–
COc1cc(-c2n[nH]c(=S)n2Cc2ccccc2)cc(OC)c1OC,0.202% (inactive),–
COc1ccc(CN2C(=O)CC(Cc3ccc(C)cc3)C2=O)cc1OC (configuration not stated),-28.9% (inactive),–
COc1ccc(CN2CCN(Cc3ccc(OC)c(OC)c3OC)CC2)cc1,4.44% (inactive),–
O=C(NNS(=O)(=O)c1ccc(F)cc1)C1CCCCC1,2.3% (inactive),–
CC(OC(=O)/C=C/c1ccccc1)C(=O)NC1CCCCC1C (configuration not stated),-15.4% (inactive),–
COc1ccc(OC)c(NC(=O)c2sc3nc(C)cc(C)c3c2N)c1,-1.45% (inactive),–
O=C(Nc1ccc(Cl)cn1)c1ccccc1-c1ccccc1,-9.84% (inactive),–
COc1ccc(C)cc1S(=O)(=O)N(CC(=O)Nc1cccc([N+](=O)[O-])c1)c1ccc(C)cc1,–,18.4 µM (active)
O=C(NCc1ccccc1Cl)C1CCC(CNc2c(N3CCCCC3)c(=O)c2=O)CC1 (configuration not stated),-0.925% (inactive),–
CCN(CC)C(=O)CSc1nc2ccccc2o1,1.95% (inactive),–
CCc1noc(C)c1C(=O)N1CCN(S(=O)(=O)c2cccc(C(F)(F)F)c2)CC1,0.576% (inactive),–
COCc1cccc(-c2csc(C(O)c3ccc(F)cc3)n2)c1 (configuration not stated),–,16.4 µM (active)
COc1ccc(/C=C(/NC(=O)c2ccco2)C(=O)Nc2ccc(C(C)=O)cc2)cc1,6.29% (inactive),–

SMILES,"activity change, negative = growth inhibition",Potency
CCCc1nn2c(=O)cc(COC(=O)c3ccc(NC(=O)COc4ccc(F)cc4)cc3)nc2s1,-14.8% (inactive),–
COc1ccccc1NC(=O)C1=C(C)Nc2ncnn2C1c1ccc(C)o1 (configuration not stated),0.297% (inactive),–
CC1CN(/C=C/C(=O)C(F)(F)F)CC(C)O1 (configuration not stated),-1.96% (inactive),–
COc1ccc(C(=O)OCC(=O)NCCCc2ccccc2)cc1OC,-4.58% (inactive),–
S=c1[nH]nc(-c2cccnc2)n1/N=C/C(Cl)=C\c1ccccc1,–,20.6 µM (active)
Nn1c(SCC(=O)NC2CCCC2)nnc1-c1ccccc1F,-15.8% (inactive),–
COc1cccc(N2CCN(c3ccc4nnc(CCC(=O)N5CCN(C)CC5)n4n3)CC2)c1,-12.6% (inactive),–
O=C(Nc1ccc(CN2CCOCC2)cc1)c1cc(Cl)ccc1Cl,-5.65% (inactive),–
CCC/C=C(\CCC)C(NC(=O)Cc1ccccc1)c1ccc(C(=O)OC)cc1 (configuration not stated),–,18.4 µM (active)
COc1cc2nc(Cl)nc(NC3CC3)c2cc1OC,–,14.1 µM (active)
Cc1cc(C)c2cc(CN(Cc3cccs3)Cc3nnnn3CC3CCCO3)c(=O)[nH]c2c1 (configuration not stated),–,23.1 µM (active)
Nc1nc(NC(=O)/C=C/c2ccc(F)cc2)nn1-c1ccccc1,–,inactive
CCOC(=O)c1cnc2nc(SCc3ccccc3Cl)[nH]n2c1=O,-4.22% (inactive),–
COc1ccc(CCNC(=O)CCc2ccccc2O)cc1OC,-0.264% (inactive),–
Cc1ccc(C)c(S(=O)(=O)n2nc(C)c(S(=O)(=O)N3CCC(C)CC3)c2C)c1,-7.4% (inactive),–
CCc1nc2c(cnn2-c2ccc(C)cc2)c(=O)n1-c1ccc(C)cc1,-22.7% (inactive),–
CCOC(=O)C1CCCN(C(=O)c2ccc(-n3ccc4ccccc43)s2)C1 (configuration not stated),–,18.4 µM (active)
O=C(NCc1ccco1)c1cccc(-c2ccc3nncn3c2)c1,-0.594% (inactive),–
CCCNC(=O)c1cnc(-c2ccccc2)nc1-c1ccccc1,-2.24% (inactive),–
CC(C)CCn1cnc2c1c(=O)n(CC(=O)NC(N)=O)c(=O)n2Cc1ccccc1,-21.6% (inactive),–
COc1cc(C2CC(=O)c3cnc(NC(C)=O)nc3C2)cc(OC)c1OC (configuration not stated),-14.6% (inactive),–
Cc1cc(C)cc(OCC(=O)Nc2nc(-c3ccc(F)cc3)ns2)c1,-26.5% (inactive),–

SMILES,"activity change, negative = growth inhibition",Potency
C=CC[C@H](CC(=O)OC(C)(C)C)C(=O)OC[C@H]1CCCN1C(=O)[C@H](CC=C)CC(=O)N(CCO)Cc1ccccc1,–,16.4 µM (active)
Nc1scc[n+]1Cc1cccc2cccnc12,4.35% (inactive),–
CCOC(=O)C1CCN(c2c(Nc3cc(C)cc(C)c3)c(=O)c2=O)CC1,–,14.6 µM (active)
Cc1ccccc1NC(=O)c1c(NC(=O)c2ccccc2F)sc2c1CCC(C)C2 (configuration not stated),6.23% (inactive),–
CC(=O)c1cc(C#N)c(SCC(=O)C(C)(C)C)nc1C,–,2.82 µM (active)
O=C(NC1CC(=O)N(c2ccc(Cl)cc2)C1)C1CCCC1 (configuration not stated),-4.39% (inactive),–
COc1ccccc1NC(=O)C1=C(C)Nc2ncnn2C1c1sccc1C (configuration not stated),-19.7% (inactive),–
Cc1c(NC(=O)C(C)OC(=O)c2c3c(nc4ccccc24)CCC(C)C3)c(=O)n(-c2ccccc2)n1C (configuration not stated),–,13 µM (active)
Cc1ccc(-c2ccnc(-n3ncc(C(=O)N(C)Cc4cccc5ncccc45)c3C3CC3)n2)o1,10% [at 9.04 µM] (inactive),–
COc1ccc(/C=C/CN2CCN(Cc3ccc(C)cc3)C(CCO)C2)cc1 (configuration not stated),14.8% (inactive),–
COc1ccc(-c2ccc(CCC(=O)O)n2-c2ccc(O)cc2)cc1,-13.8% (inactive),–
C=C(C)CNC(=S)N/N=C/c1ccccc1OCC(=O)O,-5.81% (inactive),–
Cc1cc2c3ccccc3[nH]c(=O)n2n1,-12% (inactive),–
CC(C)C(=O)Nc1nnc(SCC(=O)N2C(C)CCCC2C)s1 (configuration not stated),4.9% (inactive),–
CN(C)/C=C(/C(=O)c1ccccc1)S(=O)(=O)c1ccc(Cl)cc1,0.918% (inactive),–
CCc1nc2ccc(C(=O)NCc3ccc(OC)cc3)cn2c1N(CC)Cc1cccc(Br)c1,–,23.1 µM (active)
CC(=NNC(=S)N1CCCCCC1)c1ccccn1,–,0.0092 µM (active)
Cc1nc(-c2ccccc2)sc1C(=O)/C=C/c1ccccc1,–,23.1 µM (active)
CC(C)(C)n1nc2c(c1NC(=O)c1cc3ccccc3o1)CSC2,-29.8% (inactive),–
O=C(CN1C(=O)c2cccnc2Oc2ccc(Cl)cc21)NCCc1ccccc1,-25.7% (inactive),–
O=C(Cc1ccc(Cl)cc1)c1ccccc1,3.05% (inactive),–
COc1cccc(/C=N/Nc2cc(C)nc(-c3ccccc3O)n2)c1O,–,18.4 µM (active)

SMILES,"activity change, negative = growth inhibition",Potency
COc1ccc(CCNC(=O)COC(=O)c2ncc(Cl)c(Cl)c2Cl)cc1OC,-11.5% (inactive),–
CNC(=O)C(NC(=O)c1ccccc1)=C(C)C,1.28% (inactive),–
CC(C)CCNC(=O)c1cccnc1Sc1ccccc1,7.04% (inactive),–
COc1ccccc1CNC(=O)C(=O)NCC(c1cccs1)S(=O)(=O)c1cccs1 (configuration not stated),-6.96% (inactive),–
CC(=O)Cc1nsc(NC(=O)c2csc3c2CCCC3)n1,-8.51% (inactive),–
CCOC(=O)c1c(NC(=O)CSc2cn(CCNC(=O)c3cccc(C(F)(F)F)c3)c3ccccc23)sc2c1CCC2,-11.3% (inactive),–
CSc1ncccc1C(=O)NCC(c1ccco1)N1CCCCC1 (configuration not stated),1.81% (inactive),–
COc1ccccc1N(C)S(=O)(=O)c1ccc(Cl)c(C(=O)N2CCC(C(N)=O)CC2)c1,-26.7% (inactive),–
Cn1c(=O)c(=O)n(C)c2cc(NC(=O)c3ccccc3Br)ccc21,3.19% (inactive),–
CC(=O)N1CCCc2ccc(NS(=O)(=O)c3ccc(F)cc3F)cc21,3.45% (inactive),–
c1ccc(CN2CCC(N=C3NN=C(c4ccc5c(c4)OCCO5)CS3)CC2)cc1,-26.3% (inactive),–
CC(C)(C)c1ccc(C(=O)NCc2ccco2)cc1,-21.9% (inactive),–
Cc1ccc(NC(=O)c2cn3c4c(ccc(Cl)c4c2=O)OC(C)C3)cc1C (configuration not stated),-0.412% (inactive),–
COc1ccc(-c2cc(C(=O)N(C)Cc3ccc(OC)c(OC)c3OC)c3ccccc3n2)cc1OC,–,16.4 µM (active)
COc1ccc(C23NCCN2C(=O)c2ccccc23)cc1 (configuration not stated),21.2% (inactive),–
CC(C)NC(=S)N1CCN(C(c2ccccc2)c2ccccc2)CC1,–,29.1 µM (active)
COc1cc(-n2c(C)nc3cc(C(=O)NCc4ccco4)ccc32)cc(OC)c1OC,-3.22% (inactive),–
COc1ccc(NS(=O)(=O)c2ccc(C)c(C(=O)NNC(=O)c3csc(N4CCOCC4)n3)c2)cc1,2.85% (inactive),–
CCOC(=O)N1CCN(Cc2ccc3c(c2)CN(C(=O)c2cccc(-n4cccn4)c2)CCO3)CC1,-11.3% [at 9.04 µM] (inactive),–
